Assay results from the supplement of paper PMC10681739.

target: T1, ETS1 (UniProt P14921); assay: ETS1 binding intensity (PBM fluorescence), ETS1 alone (arbitrary fluorescence units); higher = stronger binding; settings: ETS1 concentration 1 nM; RUNX1 concentration 0 nM
T1 sequence: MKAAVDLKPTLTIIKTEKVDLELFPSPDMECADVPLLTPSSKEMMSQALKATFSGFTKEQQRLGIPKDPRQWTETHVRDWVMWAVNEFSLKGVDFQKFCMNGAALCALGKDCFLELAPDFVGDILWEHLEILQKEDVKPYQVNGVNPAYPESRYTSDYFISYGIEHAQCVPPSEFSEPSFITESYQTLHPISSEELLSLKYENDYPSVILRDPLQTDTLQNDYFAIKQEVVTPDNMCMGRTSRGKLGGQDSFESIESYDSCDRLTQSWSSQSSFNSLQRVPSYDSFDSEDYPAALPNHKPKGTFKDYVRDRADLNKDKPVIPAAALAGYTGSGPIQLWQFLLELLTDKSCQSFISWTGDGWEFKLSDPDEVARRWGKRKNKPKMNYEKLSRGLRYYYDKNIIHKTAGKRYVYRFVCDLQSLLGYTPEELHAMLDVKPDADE
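For RUNX1 binding intensity (PBM fluorescence), RUNX1 alone in this document: Full-length recombinant human RUNX1 bound to double-stranded 36-bp genomic probes on a high-density microarray, scored as Alexa488 fluorescence per spot via anti-RUNX1 antibody, median of four replicate spots.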

**Q.** GGACTGCGTTTCCGGACACTGCGGGTGCCGGTAGCC was tested. Which ETS1 binding intensity did it give?
**A.** 1290

**Q.** With GAAGCCCAACAGGATGCCGAGTAACCACCCACTGAA as the sequence, how does the ETS1 binding intensity read?
**A.** 1040

**Q.** TTACACAACAGGAAACTATGTTTAGCGGTTAATCCA was tested. Which ETS1 binding intensity did it give?
**A.** 2490

**Q.** Which ETS1 binding intensity does the source give for CTCGTGCGTCACTTCCGCCCCGCAGACCCGCCCACT here?
**A.** 2410

**Q.** With TTCAGGTGACTTCCGGCCGGACCGCTGAGGACGCGG as the sequence, how does the ETS1 binding intensity read?
**A.** 9020

**Q.** Which ETS1 binding intensity does the source give for AAAGGCGGAAGGGGGGCAGGGAACCCACAAAACAGA here?
**A.** 457

**Q.** AAACAGGAAATCACAGCAGCGTTGCGGAGTGGAGCA was tested. Which ETS1 binding intensity did it give?
**A.** 1100

**Q.** How did the ETS1 binding intensity turn out when CTTGCCACACTTCCTCTTGTTTTGAACCACTATATT was run?
**A.** 724

**Q.** ACCAACCGGAAGTGATCGTGTTGTGGCCGAAGGAGG was tested. Which ETS1 binding intensity did it give?
**A.** 16100

**Q.** AGGACGGGCGGAAGTGGCTGCGGTGGATGGTGGGAG was tested. Which ETS1 binding intensity did it give?
**A.** 4180

**Q.** How did the ETS1 binding intensity turn out when CGGTGGCTTCCGGCCCATGGCGGTGGTTGGTGACTC was run?
**A.** 807

**Q.** Which ETS1 binding intensity does the source give for CTGACAGTTACTTCCTGTCTTTGTGGGCGATTGTGA here?
**A.** 3170

**Q.** With CCAGGCGGAAGCGGCCGGGAGTAGCGCTGCGGTTGG as the sequence, how does the ETS1 binding intensity read?
**A.** 631

**Q.** How did the ETS1 binding intensity turn out when GAGGCAGGCGGATGTCAGTGTGGTTAGAGCACAGTG was run?
**A.** 1170

**Q.** How did the ETS1 binding intensity turn out when GGCTCGGCAAACATCCGGCTCCGCGGTGGAACGGGA was run?
**A.** 1430

**Q.** How did the ETS1 binding intensity turn out when GATGCTTGTTCAGGATGCGGTTTCTTGCAGCAAGTT was run?
**A.** 674

**Q.** How did the ETS1 binding intensity turn out when CCATTCACGGGCTTCCGCGGTGTCCCCACCCCCTAA was run?
**A.** 724

**Q.** TCCCCACATCCTTTAAAACGATGAGATAACCACATG was tested. Which ETS1 binding intensity did it give?
**A.** 398

**Q.** With CCTTTCCGCGAGACCTTCCGCGGTTATCCAGCGAGT as the sequence, how does the ETS1 binding intensity read?
**A.** 372

**Q.** How did the ETS1 binding intensity turn out when AGGCCGCTTCCTCCCACATGAAACCGCAGGCTTCGG was run?
**A.** 374

**Q.** With AACAGTCACATCCGGGGCCGAGAGGAACCGCGAACG as the sequence, how does the ETS1 binding intensity read?
**A.** 1100

**Q.** With GGCTGGCCTAGGAACTTCCGCCACAAGTCCCGCCCC as the sequence, how does the ETS1 binding intensity read?
**A.** 1860

**Q.** CCGGGTAGGATCCGGTTGCCTTTCTGCGGTGGAGGA was tested. Which ETS1 binding intensity did it give?
**A.** 410

**Q.** With CCTCCCGACCGGAAGCCCCGCCACAGAGCGGGTTGT as the sequence, how does the ETS1 binding intensity read?
**A.** 6240

**Q.** With AGCTGAGAGCCTGCCGGAAGCCACAGCTTCTTCTCG as the sequence, how does the ETS1 binding intensity read?
**A.** 4180

**Q.** How did the ETS1 binding intensity turn out when ACCGGGTGCTGAGGAGGAAGTGGTTGCTATAACCCC was run?
**A.** 2350

**Q.** For CCGGCAGGAAGTTAGCATGGGCGGACCACACGGGGG, which ETS1 binding intensity is on record?
**A.** 1400

**Q.** With GGCTTTCCGTTCAAGGATCTTTTTGCGGTCTTTGTC as the sequence, how does the ETS1 binding intensity read?
**A.** 445

**Q.** CGAAACGCGTTCCCCGGAAACCGCGCCCGGCTCCGA was tested. Which ETS1 binding intensity did it give?
**A.** 1810

**Q.** With TGACTTCCTCCTCTTCACTAACAGAAACCTCAATTT as the sequence, how does the ETS1 binding intensity read?
**A.** 440

**Q.** How did the ETS1 binding intensity turn out when AGGGCATAAACAGGATGTGGTGTTGGATGAAACCTT was run?
**A.** 5290

**Q.** How did the ETS1 binding intensity turn out when GGGGCAGGAAGTGGAGGTTTGAAGTGGTTTAGAGTA was run?
**A.** 1740

**Q.** How did the ETS1 binding intensity turn out when TCTGTTCTTCCTTTTCCTGTGCGGTGTGCCCCAAAC was run?
**A.** 628

**Q.** How did the ETS1 binding intensity turn out when AGAACAGCAGGAAATAAATACCCACCTCAGGACTGC was run?
**A.** 959

**Q.** With CTGCTGCTTTTAGGATGTGGTTTTATTATTGTCGGG as the sequence, how does the ETS1 binding intensity read?
**A.** 670

**Q.** Which ETS1 binding intensity does the source give for AAGAACCTAGAGGATGTGTGGTTTTATGTGCAGGGT here?
**A.** 710

**Q.** For AATTGAGACAGGAAATGTTGGTTTGTGGTCAGGCAC, which ETS1 binding intensity is on record?
**A.** 5020

**Q.** Which ETS1 binding intensity does the source give for TATCACATCCTGCCGGACAAAAAGGCCAAACCACCT here?
**A.** 536

**Q.** Which ETS1 binding intensity does the source give for TTTCCACTTCCTGTTCTACTTGTGGCTACTGACTCA here?
**A.** 2530

**Q.** For ATTCCTAGAGAGGAAATGCGGGCTCAGGGTGTCGGC, which ETS1 binding intensity is on record?
**A.** 1550

target: RUNX1 (UniProt Q01196); assay: RUNX1 binding intensity (PBM fluorescence), RUNX1 alone (arbitrary fluorescence units); higher = stronger binding; settings: RUNX1 concentration 2 nM; ETS1 concentration 0 nM
Sequence (Q01196 whole entry): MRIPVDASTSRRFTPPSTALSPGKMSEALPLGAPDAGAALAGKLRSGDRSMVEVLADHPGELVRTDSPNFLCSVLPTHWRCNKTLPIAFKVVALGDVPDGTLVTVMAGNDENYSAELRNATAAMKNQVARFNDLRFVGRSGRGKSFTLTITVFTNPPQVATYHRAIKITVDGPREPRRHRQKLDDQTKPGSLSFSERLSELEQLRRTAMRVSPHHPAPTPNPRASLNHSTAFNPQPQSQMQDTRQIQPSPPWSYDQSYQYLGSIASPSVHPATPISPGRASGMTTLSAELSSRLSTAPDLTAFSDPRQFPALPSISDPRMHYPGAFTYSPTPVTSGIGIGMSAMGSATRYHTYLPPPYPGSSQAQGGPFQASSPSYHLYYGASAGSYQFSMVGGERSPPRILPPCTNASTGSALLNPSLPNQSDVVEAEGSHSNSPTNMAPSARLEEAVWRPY
Experimental: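 Cooperative gcPBM on 36-bp genomic probes with neighbouring ETS1 and RUNX1 sites. Recombinant human RUNX1 (2 nM) was incubated alone or with ETS1 (25 nM) and detected with anti-RUNX1 antibody plus Alexa488 secondary. Values are medians over 4 replicate spots; the RUNX1+ETS1 data were normalised to the RUNX1-only data. The probes sit in constant array flanks that are not printed.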

**Q.** How did the RUNX1 binding intensity turn out when GGACTGCGTTTCCGGACACTGCGGGTGCCGGTAGCC was run?
**A.** 671

**Q.** With GAAGCCCAACAGGATGCCGAGTAACCACCCACTGAA as the sequence, how does the RUNX1 binding intensity read?
**A.** 822

**Q.** For TTACACAACAGGAAACTATGTTTAGCGGTTAATCCA, which RUNX1 binding intensity is on record?
**A.** 885

**Q.** With CTCGTGCGTCACTTCCGCCCCGCAGACCCGCCCACT as the sequence, how does the RUNX1 binding intensity read?
**A.** 1050

**Q.** TTCAGGTGACTTCCGGCCGGACCGCTGAGGACGCGG was tested. Which RUNX1 binding intensity did it give?
**A.** 684

**Q.** AAAGGCGGAAGGGGGGCAGGGAACCCACAAAACAGA was tested. Which RUNX1 binding intensity did it give?
**A.** 959

**Q.** AAACAGGAAATCACAGCAGCGTTGCGGAGTGGAGCA was tested. Which RUNX1 binding intensity did it give?
**A.** 754

**Q.** Which RUNX1 binding intensity does the source give for CTTGCCACACTTCCTCTTGTTTTGAACCACTATATT here?
**A.** 2620

**Q.** With ACCAACCGGAAGTGATCGTGTTGTGGCCGAAGGAGG as the sequence, how does the RUNX1 binding intensity read?
**A.** 785

**Q.** With AGGACGGGCGGAAGTGGCTGCGGTGGATGGTGGGAG as the sequence, how does the RUNX1 binding intensity read?
**A.** 797

**Q.** For CGGTGGCTTCCGGCCCATGGCGGTGGTTGGTGACTC, which RUNX1 binding intensity is on record?
**A.** 770

**Q.** For CTGACAGTTACTTCCTGTCTTTGTGGGCGATTGTGA, which RUNX1 binding intensity is on record?
**A.** 829

**Q.** For CCAGGCGGAAGCGGCCGGGAGTAGCGCTGCGGTTGG, which RUNX1 binding intensity is on record?
**A.** 817

**Q.** How did the RUNX1 binding intensity turn out when GAGGCAGGCGGATGTCAGTGTGGTTAGAGCACAGTG was run?
**A.** 782

**Q.** How did the RUNX1 binding intensity turn out when GGCTCGGCAAACATCCGGCTCCGCGGTGGAACGGGA was run?
**A.** 785

**Q.** GATGCTTGTTCAGGATGCGGTTTCTTGCAGCAAGTT was tested. Which RUNX1 binding intensity did it give?
**A.** 3420

**Q.** How did the RUNX1 binding intensity turn out when CCATTCACGGGCTTCCGCGGTGTCCCCACCCCCTAA was run?
**A.** 1080

**Q.** TCCCCACATCCTTTAAAACGATGAGATAACCACATG was tested. Which RUNX1 binding intensity did it give?
**A.** 1000

**Q.** CCTTTCCGCGAGACCTTCCGCGGTTATCCAGCGAGT was tested. Which RUNX1 binding intensity did it give?
**A.** 1160

**Q.** AGGCCGCTTCCTCCCACATGAAACCGCAGGCTTCGG was tested. Which RUNX1 binding intensity did it give?
**A.** 3590

**Q.** AACAGTCACATCCGGGGCCGAGAGGAACCGCGAACG was tested. Which RUNX1 binding intensity did it give?
**A.** 894

**Q.** Which RUNX1 binding intensity does the source give for GGCTGGCCTAGGAACTTCCGCCACAAGTCCCGCCCC here?
**A.** 822

**Q.** Which RUNX1 binding intensity does the source give for CCGGGTAGGATCCGGTTGCCTTTCTGCGGTGGAGGA here?
**A.** 848

**Q.** How did the RUNX1 binding intensity turn out when CCTCCCGACCGGAAGCCCCGCCACAGAGCGGGTTGT was run?
**A.** 848

**Q.** AGCTGAGAGCCTGCCGGAAGCCACAGCTTCTTCTCG was tested. Which RUNX1 binding intensity did it give?
**A.** 801

**Q.** With ACCGGGTGCTGAGGAGGAAGTGGTTGCTATAACCCC as the sequence, how does the RUNX1 binding intensity read?
**A.** 741

**Q.** With CCGGCAGGAAGTTAGCATGGGCGGACCACACGGGGG as the sequence, how does the RUNX1 binding intensity read?
**A.** 1470

**Q.** GGCTTTCCGTTCAAGGATCTTTTTGCGGTCTTTGTC was tested. Which RUNX1 binding intensity did it give?
**A.** 1610

**Q.** Which RUNX1 binding intensity does the source give for CGAAACGCGTTCCCCGGAAACCGCGCCCGGCTCCGA here?
**A.** 763

**Q.** For TGACTTCCTCCTCTTCACTAACAGAAACCTCAATTT, which RUNX1 binding intensity is on record?
**A.** 1400

**Q.** For AGGGCATAAACAGGATGTGGTGTTGGATGAAACCTT, which RUNX1 binding intensity is on record?
**A.** 750

**Q.** With GGGGCAGGAAGTGGAGGTTTGAAGTGGTTTAGAGTA as the sequence, how does the RUNX1 binding intensity read?
**A.** 799

**Q.** With TCTGTTCTTCCTTTTCCTGTGCGGTGTGCCCCAAAC as the sequence, how does the RUNX1 binding intensity read?
**A.** 1530

**Q.** Which RUNX1 binding intensity does the source give for AGAACAGCAGGAAATAAATACCCACCTCAGGACTGC here?
**A.** 822

**Q.** Which RUNX1 binding intensity does the source give for CTGCTGCTTTTAGGATGTGGTTTTATTATTGTCGGG here?
**A.** 1020

**Q.** For AAGAACCTAGAGGATGTGTGGTTTTATGTGCAGGGT, which RUNX1 binding intensity is on record?
**A.** 914

**Q.** AATTGAGACAGGAAATGTTGGTTTGTGGTCAGGCAC was tested. Which RUNX1 binding intensity did it give?
**A.** 1170

**Q.** For TATCACATCCTGCCGGACAAAAAGGCCAAACCACCT, which RUNX1 binding intensity is on record?
**A.** 919

**Q.** TTTCCACTTCCTGTTCTACTTGTGGCTACTGACTCA was tested. Which RUNX1 binding intensity did it give?
**A.** 1100

**Q.** ATTCCTAGAGAGGAAATGCGGGCTCAGGGTGTCGGC was tested. Which RUNX1 binding intensity did it give?
**A.** 754
